# SENP7 inh – blocks the human protease SENP7 | Q9BQF6 | recombinant SENP7, Z-RLRGG-aminoluciferin luminescence, 40 min | inhibition, % at 5 µM | actives 1.5% (n = 330,000) | AID 434973;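 active = inhibition above about 50% at the single test dose, limit read from the data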
# PPC-1+TRAIL kill – kills PPC-1 cancer cells in the presence of TRAIL. AID 1443. actives 0.41% (n = 220,000). PPC-1 cells + TRAIL, ATPLite viability luminescence. cell killing (% activity), % at 4 µM or 5 µM;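 active = cell killing above 50% in the first pass at 4 µM, then a duplicate retest at 5 µM averaging 50% or more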
# SENP8 block-1 – SENP8 (human) protease inhibition; recombinant SENP8, Nedd8 substrate fluorescence; AID 602440; inhibition, % at 20 µM; actives 0.64% (n = 360,000); in the data active = inhibition mostly above about 40%, no sharp cut-off; inactive = mostly below about 27%
# Target sequence (Q96LD8 whole entry, looked up): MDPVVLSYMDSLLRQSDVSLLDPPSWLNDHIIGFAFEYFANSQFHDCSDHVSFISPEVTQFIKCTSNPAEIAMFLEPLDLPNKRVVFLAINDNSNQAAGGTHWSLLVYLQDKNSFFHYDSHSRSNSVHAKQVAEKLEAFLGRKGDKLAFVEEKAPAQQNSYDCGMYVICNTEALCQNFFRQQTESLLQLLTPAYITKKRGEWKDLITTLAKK
# SENP6 block – inhibitors of human SENP6 protease; Q9GZR1; Recombinant SENP6 catalytic domain, aminoluciferin luminescence; inhibition, % at 10 µM; actives 1.8% (n = 330,000);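 active = inhibition above about 50% at the single tested dose, limit read from the data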
# SENP8 block-2 – SENP8 protease inhibition. purified SENP8, Z-RLRGG-aminoluciferin cleavage, luminescence. inhibition, % at 10 µM. actives 1.2% (n = 330,000); in the data active = inhibition above about 50%
# TRAIL sens C8 – caspase-8 TRAIL sensitization. NB7+C8 cells + TRAIL, ATPlite viability luminescence. inhibition (viability loss, TRAIL sensitization), % at 10 µM. actives 1% (n = 360,000). AID 624354;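 active = compounds causing at least 50% loss of cell viability in the single-dose screen, relative to plate controls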
# SENP8 conf – human SENP8 inhibition, confirmed. shares compounds with SENP7 inh. Recombinant SENP8, Z-RLRGG-aminoluciferin luminescence, 60 min. inhibition, % at 12.5 µM. actives 40% (n = 6,200). AID 488912;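 active = mean inhibition across replicates above about 50%, limit read from the data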
# SENP6 conf – confirmation of human SENP6 protease inhibitors; AID 488915; inhibition, % at 12.5 µM; recombinant SENP6, Z-RLRGG-aminoluciferin luminescence; actives 58% (n = 6,200); shares compounds with SENP7 inh
# SENP7 confirm – human SENP7 inhibition, confirmed; AID 488917; recombinant SENP7, Z-RLRGG-aminoluciferin luminescence, 40 min; shares compounds with SENP7 inh; inhibition, % at 12.5 µM; actives 69% (n = 6,200)
# Casp3 select – caspase-3 inhibition (SENP selectivity assay); shares compounds with SENP7 inh; purified caspase-3, Z-DEVD-aminoluciferin luminescence, 60 min; inhibition, % at 12.5 µM; actives 60% (n = 6,200); AID 488918;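 active = mean inhibition above about 50%, limit read from the data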
# Target sequence (P42574 28-227 limits assumed): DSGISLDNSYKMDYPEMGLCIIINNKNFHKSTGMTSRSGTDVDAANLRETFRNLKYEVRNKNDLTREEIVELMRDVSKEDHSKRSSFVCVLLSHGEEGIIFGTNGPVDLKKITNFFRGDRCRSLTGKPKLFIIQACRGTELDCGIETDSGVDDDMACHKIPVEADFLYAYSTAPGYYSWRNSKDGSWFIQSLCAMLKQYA
# Luc interf – luminescence interference (SENP counter-screen). shares compounds with SENP7 inh. Pre-incubated SENP8/Z-RLRGG-aminoluciferin, luciferase luminescence interference. inhibition, % at 12.5 µM. actives 39% (n = 6,200). AID 488919;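 active = mean inhibition above about 50% when retested at one dose, limit read from the data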
# Hits are given with their value; n = inactive; x = no result given. Hits are enriched below; roughly 3% of the tested compounds scored in any of these assays.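 The calls were made as follows, unless noted: active = mean inhibition above about 50% in the one-dose retest (limit read from the data); inactive = the rest.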
SMILES,SENP7 inh,PPC-1+TRAIL kill,SENP8 block-1,SENP6 block,SENP8 block-2,TRAIL sens C8,SENP8 conf,SENP6 conf,SENP7 confirm,Casp3 select,Luc interf
Cc1ccsc1/C=N/N=C1\C(=O)Nc2ccccc21,n,n,n,n,n,n,x,x,x,x,x
C[C@H](CO)N1C[C@H](C)[C@@H](CN(C)C(=O)NC2CCCCC2)Oc2c(NS(=O)(=O)c3ccc(F)cc3)cccc2C1=O,n,x,n,n,n,n,x,x,x,x,x
Cn1c2ccccc2c(=O)c2ccc(C#CC3(N)CCCCC3)cc21,n,x,n,n,n,n,x,x,x,x,x
COc1ccc(C2Nc3cccc4cccc(c34)N2)cc1,n,n,n,63.7,n,n,n,n,n,n,n
CC(C)(C)c1cc(C(=O)O)n(Cc2ccc(Cl)cc2Cl)n1,n,n,n,n,n,n,x,x,x,x,x
Brc1ccccc1-c1nnc(-c2cccnc2)o1,n,n,n,n,n,n,x,x,x,x,x
O=C(Nc1ccc(Cl)cc1Cl)c1ccc(Br)o1,n,x,n,69,55,n,n,n,n,n,n
COC(=O)C[C@H]1c2cc(F)ccc2S(=O)(=O)N1c1ccc(N(C)C)cc1,n,x,n,n,n,n,x,x,x,x,x
Cc1onc(-c2ccc(Cl)cc2)c1-c1ccnc(SCC(=O)Nc2ccc(C(C)C)cc2)n1,n,n,n,n,n,n,x,x,x,x,x
Cc1cc(C)c(C(=O)Cn2nc(C(=O)O)c3ccccc3c2=O)cc1C,n,n,n,n,n,n,x,x,x,x,x
Cc1ccc(C(=O)Nc2cccc(C(=O)O)c2)cc1S(=O)(=O)N1CCOCC1,n,n,n,61,57,n,73,68,89,50,n
COc1ccc(Cn2c(O)c(C=Nc3ccc(O)cc3)c3ccccc3c2=O)cc1,n,n,n,67,n,n,n,n,n,n,n
CSc1cccc(NC(=O)Nc2ccc(Cl)cc2)c1,n,n,n,n,n,n,x,x,x,x,x
CN(C)C(=O)CN1C(=O)NC(c2ccccc2)(c2ccccc2)C1=O,n,x,n,n,n,n,x,x,x,x,x
Cn1cc(Cl)c(C(=O)OCC(=O)Nc2cccc(Cl)c2)n1,n,x,n,50.9,n,n,n,n,n,n,n
Nc1nc2ccccc2n1C(=O)c1ccco1,x,n,n,x,x,n,x,x,x,x,x
Cc1cc(/C=C2/C(=O)NN(c3ccccc3)C2=O)c(C)n1-c1ccc(O)cc1,n,79,50,78,56,88,n,66,91,62,n
Cc1cc(C(F)(F)F)n2[nH]c(=O)c(N=Nc3ccccc3)c2n1,n,x,n,n,n,n,x,x,x,x,x
Cc1ccc(-c2nnc(-c3ccccc3Br)o2)cc1,83,x,n,90,86,58,n,88,98,74,76
O=C(NC1=NCCS1)c1csc2ccccc12,73,n,n,81,60,n,n,68,89,78,74
Cc1cc2sc(NC(=O)c3ccco3)nc2cc1Cl,71,x,n,n,n,n,n,n,n,n,n
CN1C(=S)SC(N(O)C(=O)Nc2ccccc2)C1(C)C (centres undefined),n,n,n,n,n,n,x,x,x,x,x
COc1ccc2cc(-c3cccnc3)ncc2c1,58,x,n,53,n,n,n,n,81,73,62
CCOC(=O)c1sc(NC(=O)c2cccs2)nc1C,x,n,n,x,x,n,x,x,x,x,x
Brc1ccc(-c2nnc(-c3ccccc3Br)o2)cc1,74,n,n,64,70,n,n,n,n,n,n
SMILES,SENP7 inh,PPC-1+TRAIL kill,SENP8 block-1,SENP6 block,SENP8 block-2,TRAIL sens C8,SENP8 conf,SENP6 conf,SENP7 confirm,Casp3 select,Luc interf
O=S(=O)(NC1CCCCC1NCc1ccco1)c1ccc(Cl)cc1 (centres undefined),91.7,n,n,n,n,n,n,n,n,n,n
O=C(Nc1scc(-c2cccs2)c1C(=O)O)c1cccs1,n,n,n,87.0,75.7,n,n,79.6,94.6,79.6,84.9
COc1ccc(C(=O)NC2CCCN(Cc3ccc(Cl)cc3)C2)c(OC)c1 (centres undefined),n,x,n,n,n,n,x,x,x,x,x
Cc1ccnc(Nc2nc(-c3ccc(F)cc3)cs2)c1,n,x,n,63,n,n,n,n,76,n,n
COc1ccc(/C(N)=N/OC(=O)Cc2ccc(OC)c(OC)c2)cc1,n,n,n,n,n,n,x,x,x,x,x
CCC(c1ccccc1)c1noc(CCN(CC)CC)n1 (centres undefined),x,x,n,x,x,n,x,x,x,x,x
CN(Cc1ccc(C(C)(C)C)cc1)C(=O)Cc1ccc(S(=O)(=O)N2CCOCC2)s1,n,x,n,n,n,n,x,x,x,x,x
Fc1cccc(/C=N/Nc2nncc3ccccc23)c1,96,x,n,92,90,84,78,94,98,89,61
COc1ccc2nc(NC(=O)c3ccc([N+](=O)[O-])o3)sc2c1,n,x,n,63,n,54,n,68,74,n,n
CC1(C)CC(=O)C2=C(C1)c1c(ccc3ccccc13)NC2c1cc([N+](=O)[O-])cc([N+](=O)[O-])c1O (centres undefined),n,n,n,n,n,n,x,x,x,x,x
COc1ccc2cc(-c3ccccc3F)ncc2c1,100,x,n,97,97,53,98,99,103,96,97
O=C(O)c1cccc(NC(=O)c2ccc3c(c2)C(=O)N(CC2CCCO2)C3=O)c1 (centres undefined),71,n,n,83,50,n,87,85,99,74,78
Cc1ccc(N=Nc2ccc(O)cc2)c(Br)c1,n,x,n,63.7,55.8,n,73.9,72.6,86.0,n,69.0
COc1ccc(-c2csc(NC(=O)c3ccccc3F)c2C(=O)O)cc1,n,x,n,67.7,60.4,n,n,73.1,89.6,74.8,75.5
CCCn1c(=O)c(C(=O)NCCc2ccc(OC)cc2)c(O)c2ccccc21,n,x,n,n,n,n,x,x,x,x,x
COc1cccc(CNC(=O)COC(=O)c2nn(C)c(=O)c3ccccc23)c1,n,x,n,n,n,n,x,x,x,x,x
COc1ccc(OCCC(=O)Nc2ccccc2)cc1,n,x,n,n,n,n,x,x,x,x,x
Cc1oc(/N=C/c2ccc(O)cc2O)c(C#N)c1C,n,n,n,57,n,n,81,82,94,56,n
O=C(O)C(Cc1c[nH]c2ccccc12)N1C(=O)c2ccccc2C1=O (centres undefined),n,n,n,n,n,n,x,x,x,x,x
Fc1cccc(/C=N/N=C/c2cccc(F)c2)c1,n,n,n,n,n,n,x,x,x,x,x
